# Test results: the supplement of paper PMC3334620
# In all, about 33,000 sequences were measured (“E-score (-0.5 to 0.5)”: median about -8e-05, highest 2% from about 0.23 on). This is one part of a sample in which the highest values are shown more often than they occur.
# Target: T1, Nrg2 (UniProt P38082)
# T1 sequence: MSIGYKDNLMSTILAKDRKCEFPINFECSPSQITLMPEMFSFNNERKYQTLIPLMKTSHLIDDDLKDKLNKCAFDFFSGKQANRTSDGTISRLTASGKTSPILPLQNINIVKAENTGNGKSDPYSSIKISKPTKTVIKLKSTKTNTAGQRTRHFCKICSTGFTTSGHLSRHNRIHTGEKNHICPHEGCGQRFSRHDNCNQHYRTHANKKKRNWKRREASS
# Assay: PBM E-score (8-mer binding enrichment) (E-score (-0.5 to 0.5)); higher = stronger / more preferred TF binding
# Conditions: protein concentration: 100 nM; construct: GST-full length
# Outline: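 Universal all-10-mer Agilent arrays, fresh or stripped once, were converted to double-stranded form by primer extension. GST-tagged yeast transcription factors from PURExpress in vitro transcription/translation, full-length or DNA-binding domain only, were applied at about 100-200 nM and detected with fluorescent anti-GST. After masliner normalisation, the Universal PBM Analysis Suite scored each ungapped eight-base word together with its reverse complement by E-score.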
row,Sequence,PBM E-score
1,CCACGGAA,0.00928
2,ACTAAGAA,0.221
3,ACGCGGAA,-0.0174
4,ACAGAGGC,-0.172
5,ATATCGCG,0.331
6,ACTAGGGC,-0.0479
7,ATACCGGA,-0.222
8,CGCACAAA,0.257
9,CGACACAG,-0.0558
10,ACGGACCG,-0.252
11,GTGTAGAA,-0.191
12,CAGTATCA,-0.0774
13,CCGGAGCC,-0.189
14,AAATCCAT,0.266
15,ACATGGTA,-0.0687
16,ACAGAGCT,-0.214
17,AACACTAT,0.252
18,AATGAAGA,0.14
19,GACCCTTA,0.321
20,ATTTATCA,0.225
21,ACCCTGGG,0.328
22,ACCTTAGC,0.025
23,TAAATGAA,0.0819
24,ACAGGGCC,0.295
25,CAATACAA,0.275

row,Sequence,PBM E-score
1,AAGTCCGA,-0.0535
2,CAATTATA,0.0143
3,ATATAAAC,0.255
4,AGAAGCCC,-0.0779
5,ACTCTTTA,-0.0446
6,TCAGACGA,0.119
7,TAAGAGGA,-0.0476
8,ATTGTGCA,0.0869
9,ATACAACG,0.0553
10,GCAGGGTA,0.164
11,CTAACTAA,-0.0143
12,TGATAGCA,0.14
13,AATTCAAG,0.0675
14,TTAATAAA,0.201
15,ATCCGTAA,-0.136
16,CCCCCTGA,-0.00244
17,CTCCTGAC,0.0802
18,GAGGTCCA,-0.0725
19,AATTGTGA,0.116
20,CAATTATC,0.289
21,ATTGTCGA,0.0199
22,GCCGAAAC,-0.0148
23,GATTTCGC,0.281
24,GCTCATTA,-0.058
25,AGAGCTGA,0.00384

row,Sequence,PBM E-score
1,AATTGGGC,-0.0483
2,ACAGTTTA,-0.0808
3,CGGCGCCA,0.0132
4,AAAACGGC,0.112
5,GCGGTCCA,-0.159
6,CAATATTC,0.0479
7,AGGGAATG,0.032
8,AATTGAGA,0.0993
9,TAATATTA,0.322
10,CAAACAGC,0.00877
11,CGGGCTAG,-0.0659
12,AGCGGGTC,-0.21
13,TCCCTGAA,0.25
14,ATCCAGGC,0.0212
15,ATGGAATG,-0.0148
16,AATCGCGA,0.185
17,GGAACTCC,0.0233
18,ACAACCAC,-0.0501
19,GAACGCTC,-0.107
20,AAACCCAC,0.218
21,ACAGGGTG,0.0367
22,ACGTCATC,-0.0886
23,CGCTCGGC,0.0597
24,CAATACAG,0.125
25,TAATTCCA,0.0521

row,Sequence,PBM E-score
1,AAGACCCG,0.0509
2,AGGTTTCC,-0.0376
3,CCCACAAA,0.247
4,AGCCCATC,-0.0428
5,CGGGTCAG,0.023
6,ATTGGTCA,0.0477
7,ATTAACAC,0.246
8,GAATACAA,0.107
9,GGAGGCAA,-0.141
10,GAAAGAAC,0.0456
11,ATTACCAA,0.0553
12,CCCTGTGC,0.263
13,ATTCGTTA,0.165
14,GCTGAAGA,-0.0685
15,AACTTTGG,-0.0393
16,CGTTTTTC,-0.117
17,GTACTAGA,-0.00429
18,GATATATA,0.247
19,GCGCTACC,-0.139
20,ACCCCATG,0.217
21,CAAAATCG,0.109
22,ATGGGTAG,-0.13
23,CTGGGGTC,0.015
24,ATAATCAT,0.235
25,ATAGTAGA,0.102

row,Sequence,PBM E-score
1,ATGGTGGA,-0.0629
2,AGTCCATA,0.0684
3,CCGCGATA,0.117
4,CGCGCGAG,0.245
5,CAGCAAGC,-0.226
6,CGCGGGCC,0.176
7,GGGCCCCC,-0.279
8,CCCTGCCC,-0.1
9,ACCAACTC,-0.0268
10,ACAACATA,0.268
11,CTATTAAA,0.151
12,GACCCTCC,0.16
13,ATAGGGAC,0.139
14,CAACGGTG,-0.187
15,CTAAGAGA,-0.0214
16,TATTAAAA,0.262
17,CAGGGTAA,0.215
18,CATTAAGA,-0.214
19,AATCATAG,0.235
20,CAATGCGC,0.145
21,AAACCGCG,0.266
22,CGACAGCC,0.026
23,AATAAGAT,0.0228
24,ACCTACAT,0.00858
25,CCCTGGAG,0.05

row,Sequence,PBM E-score
1,GCTGGAAC,-0.144
2,AAAGATAA,0.112
3,CGGGTGAA,0.16
4,GACAGCGA,-0.131
5,AAGGGGTC,0.239
6,GCAAGATA,0.229
7,ATCCCGCC,0.0743
8,ACTTCCTG,0.0859
9,CATCTTAG,0.0135
10,CCACCAGA,0.0154
11,CGCAAGGC,0.203
12,CTGTCGAC,-0.0435
13,ATAGTCGA,0.264
14,ACTTCGAC,-0.0444
15,AATGGCAC,-0.0263
16,GCCCTGTA,0.208
17,TGTTGCAA,0.268
18,ACCCTTCT,-0.104
19,ATTGCAGC,0.0702
20,ATTGATAC,0.274
21,GTTAGCGA,-0.131
22,GGGAACCA,-0.231
23,TGATAGAA,-0.0926
24,AATTGAGT,0.245
25,AGGGGCCC,0.276

row,Sequence,PBM E-score
1,CCCTTACG,-0.128
2,GACAATAC,0.232
3,ACTATATA,0.23
4,CCTTTAAG,-0.0435
5,AACGAAAT,0.251
6,GGAATTAA,0.153
7,GCAAGTGA,-0.0727
8,ATGCGCAA,0.182
9,GCAGTGCA,-0.0476
10,ATCGCGCC,0.201
11,ATGCGCGG,0.121
12,ACGCTAGG,-0.266
13,AGGGCCCG,0.0729
14,CCCCTGAG,0.176
15,TAGGGATA,0.134
16,AGTGAGGC,-0.0681
17,AAATAGAC,0.165
18,AATATAGC,0.0275
19,ACACGTCC,-0.254
20,GGATAACC,-0.141
21,GCTTCTCA,0.00982
22,GGCCAACC,0.0203
